# Measurements reported in PubChem BioAssay AID652115 (Broad Institute, 2013).
# Screen size: about 330,000 compounds; about 3,800 (1.2%) were called active. No stated cut-off is given here; in the data, active means inhibition above about 15%; inconclusive means no clear call, values can overlap the other calls; inactive means below that. The full list was thinned out, with actives kept by preference.
# Target: NAD-dependent protein deacylase sirtuin-5, mitochondrial (Homo sapiens) (UniProt Q9NXA8)
# Sequence (Q9NXA8 whole entry, looked up): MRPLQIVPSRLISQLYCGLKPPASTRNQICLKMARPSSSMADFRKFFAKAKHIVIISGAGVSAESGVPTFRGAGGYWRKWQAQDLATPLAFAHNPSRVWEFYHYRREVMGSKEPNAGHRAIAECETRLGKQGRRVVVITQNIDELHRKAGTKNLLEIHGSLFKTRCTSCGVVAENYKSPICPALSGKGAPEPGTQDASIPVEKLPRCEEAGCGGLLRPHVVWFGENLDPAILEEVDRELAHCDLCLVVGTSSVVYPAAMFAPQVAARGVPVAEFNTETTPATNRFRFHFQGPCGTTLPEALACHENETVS
# Assay: SIRT5 desuccinylase inhibitors, primary screen, biochemical, fluorescence imaging, single point, set 5 (AID 652115)
# Settings: Purified SirT5, succinyl-peptide AMC, trypsin-coupled fluorescence; at 15 µM; hits give high values
row,SMILES,inhibition
1,O=C1NCN(c2ccccc2)C12CCN(C(c1cccs1)c1nnnn1C1CCCCC1)CC2 (stereo not given),3.05% (inactive)
2,COc1cccc(N2C(=O)NC(=O)/C(=C\c3cn(C)c4ccccc34)C2=O)c1,-7.3% (inactive)
3,COC(=O)C1=C(c2ccc(OCc3ccccc3)cc2)C[C@@H]2CC[C@H]1N2C(=O)NCc1cccc(F)c1,-8.66% (inactive)
4,CC(Cc1ccccc1)NC=O (stereo not given),-0.859% (inactive)
5,S=C(NCCc1ccccc1)N1Cc2cc(N3CCOCC3)ccc2-n2nncc2C1,0.564% (inactive)
6,CC(=O)Nc1ccc(C(=O)C(Cc2ccccc2)N(C)C)cc1 (stereo not given),18.6% (active)
7,O=C(COC(=O)Cc1ccccc1)Nc1ccc(F)cc1,-1.48% (inactive)
8,COC(=O)[C@H]1[C@H](CO)[C@H]2Cn3c(cccc3=O)[C@H]2N1CC1CC1,0.308% (inactive)
9,COc1ccc(CN2C(=O)NC(=O)/C(=C\c3ccc(OC)c(OC)c3OC)C2=O)cc1,-0.842% (inactive)
10,COc1ccc(N2C(=O)/C(=C/c3ccco3)C(=O)NC2=S)cc1,44.4% (active)
